From PubChem BioAssay (NCI)
About 83,000 compounds went through this panel and 20% of them were active in at least one assay; those are over-represented in the sample as a whole.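 Testing used 96-well plates and a 48-hour single-concentration exposure. Example: -40 means 40% of the starting cells died.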 Unmarked numbers belong to inactive results. Active and inactive are the calls of the source. The calls were made as follows: active = growth percent below 10; inactive = the rest.

Each compound was assayed on MDA-MB-468 breast (assay: NCI-60 one-dose screen, 48 h (100 = growth as untreated, 0 = no growth, -100 = all killed)). Conditions: 10 µM unless noted.

| SMILES | growth |
| --- | --- |
| N#Cc1c(-c2ccccc2)cc(-c2ccccc2)n(CCCC(=O)Nc2ccccc2N)c1=O | 14.9% |
| CCCCn1cnc2c(=O)[nH]cnc21 | 104% |
| Cc1c(C(=O)/C=C/Nc2c(Cl)cc(S(N)(=O)=O)cc2Cl)sc2nc3ccccc3n12 | 102% |
| COc1ccc(/C=C(/C(=O)N2CCCCC2)c2cc(OC)c(OC)c(OC)c2)cc1 | 13.3% |
| Cc1[nH]c(C(=O)Nc2ccccc2OC2CCN(CCN3CCOCC3)CC2)c(Cl)c1Cl | 91.6% |
| C#C[C@]1(O)CCC2C3CCc4cc(O)ccc4C3CC[C@@]21C (stereo partly drawn) | 12.1% |
| Clc1ccc2c(c1)N(C1CCCN(Cc3ccccc3)C1)c1ccccc1S2 (stereo not drawn) | 29.5% |
| CCN(CC)c1ccc2c(cc1=O)[C@@H](NC(C)=O)CCc1cc(OC)c(OC)c(OC)c1-2 | 36.9% |
| Cc1cc(C=O)c(C)c2c1[nH]c1ccccc12 | 68.1% |
| COC(=O)[C@H](Cc1cn(C)cn1)NC(=O)[C@H](CC(=O)OCc1ccccc1)NC(=O)Nc1cc(C(F)(F)F)cc(C(F)(F)F)c1 | -74.2% [100 µM] (active) |
| C#C[C@@]1(O)[C@@H](CO)O[C@@H](n2ccc3c(N)ncnc32)[C@@H]1O | -45.3% (active) |
| CCOC(=O)C1=C(C)NC(SCc2nnc(-c3ccc(Cl)cc3)o2)=NC1c1ccc(Cl)cc1 (stereo not drawn) | 48.9% |
| COc1cnc2c(c1)C(=O)c1c-2n(CCCNC2=NCCS2)c(=O)c2cc([N+](=O)[O-])ccc12 | -39% (active) |
